GLP-1R inv ag: inverse agonists of human GLP-1 receptor | P43220 | 410,000 tested, 1.6% active | HEK293 GLP-1R CRE-luciferase, luminescence, 24 h; GLP-1R form is constitutively active | Potency, µM (doses to about 38.3 µM), inactives show at the highest dose activity change, negative = inhibition, most hits filed as inhibitors; also: % is scaled to controls: 0 for no effect and ±100 for the full control effect; nearly all actives have a fitted effect of over 55% in size
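Cells are plated, allowed 12 hours at 37 deg C, then treated with compounds for 24 hr before luciferase detection reagent is added and luminescence is read after 12 min at room temperature. The HEK293 line carries constitutively active GLP-1R with a cAMP-responsive reporter.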
GLS inhibitor: inhibitors of human glutaminase (GLS); GLS enzymatic activity, qHTS titration; Potency, µM (series often up to 45.5 µM), inactives show at the top dose activity change, negative = inhibition, hits mostly inhibitors; 410,000 tested, 0.21% active; also: % is scaled to controls: 0 for no effect and ±100 for the full control effect
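Glutamate formation by hKGA was monitored fluorometrically using coupled glutamate oxidase, HRP and Amplex Red. Substrate was added as 1 mM L-glutamine solution; incubation was 30 min at RT after an initial read.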
GLP1R ag: activates the human GLP-1 receptor | P43220 | HEK293 GLP-1R CRE-luciferase, luminescence, 4-6 h; cells express a hypersensitive GLP-1R form | Potency, µM (doses to about 45.6 µM), for inactives: at the top dose activation, actives largely listed as activators | 380,000 tested, 0.007% active; also: % of control where 0% means no effect
GRP78 ERSR act: ER stress response induction in glioma | U87-MG GRP78 promoter luciferase reporter, 16 h | Potency, µM, for inactives: at the top dose activation, hits mostly activators | 420,000 tested, 0.02% active; also: series mostly up to about 76 µM; % of control where 0% means no effect; nearly all actives have a fitted effect of over 35% in size
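Stably transfected U87-MG glioma cells carrying a GRP78-based luciferase sensor; 16 h compound incubation. Luminescence end-point read 10 min after Bright-Glo addition at room temperature.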
12-LOX inh: blocks human arachidonate 12S-lipoxygenase. AID 1671190. 580,000 tested, 1.1% active. P18054. purified 12hLO, xylenol orange hydroperoxide absorbance. Potency, µM (doses to about 108 µM), without a hit: at the highest dose activity change, negative = inhibition, usual class: inhibitors; also: % is scaled to controls: 0 for no effect and ±100 for the full control effect
Target sequence (P18054 whole entry, looked up): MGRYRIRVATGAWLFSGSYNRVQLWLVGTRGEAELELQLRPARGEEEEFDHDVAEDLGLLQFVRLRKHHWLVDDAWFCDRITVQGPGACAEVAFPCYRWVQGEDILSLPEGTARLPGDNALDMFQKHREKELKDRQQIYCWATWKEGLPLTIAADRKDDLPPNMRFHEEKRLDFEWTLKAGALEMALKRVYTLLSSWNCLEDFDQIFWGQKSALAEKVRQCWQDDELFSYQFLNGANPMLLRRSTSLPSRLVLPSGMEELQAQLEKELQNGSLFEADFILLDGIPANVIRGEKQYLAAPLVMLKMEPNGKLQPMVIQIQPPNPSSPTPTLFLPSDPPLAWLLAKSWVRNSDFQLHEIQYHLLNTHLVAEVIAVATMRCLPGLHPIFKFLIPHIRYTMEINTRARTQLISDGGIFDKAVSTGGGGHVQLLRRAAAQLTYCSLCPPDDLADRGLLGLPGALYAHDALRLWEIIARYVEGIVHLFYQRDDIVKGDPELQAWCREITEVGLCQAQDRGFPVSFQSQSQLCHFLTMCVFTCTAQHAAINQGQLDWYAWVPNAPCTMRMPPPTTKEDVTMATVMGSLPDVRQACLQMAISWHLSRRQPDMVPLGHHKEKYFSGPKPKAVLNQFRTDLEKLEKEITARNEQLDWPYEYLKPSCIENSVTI
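Hydroperoxide product was detected by ferrous iron/xylenol orange as the 573 to 405 nm absorbance ratio. Arachidonic acid at 40 uM (final) was turned over for 30 min at room temperature by 150 nM human 12hLO, pH 7.0 Hepes buffer, after 15 min compound preincubation.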
PTHR1 agonist: PTHR1 (human) receptor agonism; HEK293 GP2 PTHR1 cells, GloSensor cAMP luminescence, 1 h; Potency, µM (doses to about 115 µM), inactives show top-dose activation, usual class: activators; Q03431; 410,000 tested, 0.075% active; also: nearly all actives have a fitted effect of over 55% in size
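HEK-293-derived GP2 cells expressing PTHR1 and a GloSensor cAMP reporter, 3,000/well, plated overnight, given luciferin plus IBMX (each 0.5 mM as added) for 1 h at 37 °C, then compound for 1 h at 37 °C. Luminescence was read after 15 min at room temperature.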
* hit, by the source's call; i = inactive; ? = inconclusive; . = no result shown; ! = not active in a repeat; [ ] = another dose, or the depositor's remark. This is a sample that favours compounds with a hit; in the whole collection about 2.3% have one here. Calls follow the shape of the dose curve; as a rule, active = well fitted curve in the direction sought with a large enough effect; inconclusive = small, poorly fitted or top-dose-only effect, or another doubt; inactive = no such curve, though single readings can be large; an effect the other way counts as inactive or inconclusive. Potency is read from the fitted curve at half-maximal effect.

SMILES | GLP-1R inv ag | GLS inhibitor | GLP1R ag | GRP78 ERSR act | 12-LOX inh | PTHR1 agonist
CN(C)N(Cc1ccccc1)C(=O)C(O)(c1ccccc1)c1ccccc1 | 12.6µM* | -0.6% | -0.7% | 0.2% | 1.8% | i
COc1ccc(C2=NOC3(CCN(C(=O)c4ccc5c(c4)OCO5)C3)C2)cc1 (configuration not stated) | . | . | . | . | 67.8% | .
CCCn1c(-n2nc(C)cc2C)nc2c1c(=O)n(Cc1ccc(F)cc1)c(=O)n2C | . | . | . | . | -1.7% | .
COc1ccc(C(=O)Nc2sc3c(c2C(N)=O)CCC(C)C3)c(OC)c1OC (configuration not stated) | . | . | . | . | -30.0% | .
Cc1cc(-c2ccc(N=Nc3ccc4c(S(=O)(=O)O)cc(S(=O)(=O)O)c(N)c4c3O)c(C)c2)ccc1N=Nc1ccc2c(S(=O)(=O)O)cc(S(=O)(=O)O)c(N)c2c1O | . | 14.1µM*! | -2.9% | -9.1% | 158.7% | .
O=C(/C(=N/N=C/c1ccc(O)c(O)c1O)c1ccccc1)c1ccccc1 | ? | -6.3% | -3.5% | -3.3% | 14.1µM* | -33.2%
COc1cc(/C=C2\S/C(=N/S(=O)(=O)c3ccc(C)cc3)NC2=O)c([N+](=O)[O-])cc1OC | -2.0% | . | -11.1% | 0.6% | ? | i
CN1CCN(C(=O)C2CCN(c3nc(Cl)nc4nc[nH]c34)CC2)CC1 | . | . | . | . | 0.0% | .
CC(Sc1nc2cc(S(=O)(=O)N3CCCCC3)ccc2o1)C(=O)Nc1ccc(F)cc1 (configuration not stated) | . | . | . | . | -3.2% | .
CCn1c(C)c2c([n+]1CC)CC(C)(C)CC2=O | -1.1% | -8.1% | -1.1% | -1.4% | 12.6µM* | -3.3%[57.5 µM]
COC(=O)CCCn1cc(CN2CC(N3CCN(Cc4cccc(C)c4)CC3)CS2(=O)=O)nn1 (configuration not stated) | 0.3% | -0.9% | 12.8% | . | 7.08µM* | -14.8%
C#CCn1c(=NC(=O)c2ccc(S(=O)(=O)N3CCc4ccccc4C3)cc2)sc2cc(S(N)(=O)=O)ccc21 | 3.98µM* | 12.8% | -31.4% | -13.0% | . | i
COCC(=O)N1CCC(Oc2nccnc2N2CCc3ccccc32)C1 (configuration not stated) | . | . | . | . | 29.0% | .
COC(=O)C1=C(C)N(Cc2ccc(C)cc2)C(=O)/C1=C\c1ccc(O)c(OC)c1 | -18.6% | 6.8% | -14.9% | 15.4% | 28.2µM* | -25.7%
Cc1ccc(C2C(C#N)=C(N)N(N3CCOCC3)C3=C2C(=O)CC(C)(C)C3)cc1 (configuration not stated) | . | . | . | . | -26.5% | .
Cc1cccc(C(=O)NC(=S)NNC(=O)COc2ccc(Cl)cc2)c1 | 11.1% | 15.3% | -1.4% | 2.1% | 35.5µM* | -9.3%
COc1ccc(Cl)cc1S(=O)(=O)N1CCN(C(=O)c2cc(-c3ccc(Br)cc3)n[nH]2)CC1 | 10µM* | 2.7% | . | -4.1% | -15.4% | -4.0%
COc1ccc2nc(SCC(=O)NC3CCCc4ccccc43)[nH]c2c1 (configuration not stated) | ? | 7.7% | -1.1% | -6.9% | -8.3% | -24.9%
CC(C)NS(=O)(=O)c1ccc(NC(=O)CCc2ncc(-c3ccc(F)cc3F)o2)cc1 | . | . | . | . | 25.6% | .
NC(=O)CCN1CCN(S(=O)(=O)c2ccc(F)c(Cl)c2)CC1 | . | . | . | . | 1.1% | .
Cc1cc(NC(=O)CN2C(=O)NC3(CCCCCC3)C2=O)ccc1Br | 10µM* | -1.9% | 21.2% | 1.5% | 10.5% | i
Cc1ccc(S(=O)(=O)Cc2ccc(C(=O)NCCc3ccc(Cl)cc3)o2)cc1 | 10µM* | -1.1% | -1.5% | -1.9% | ? | -71.8%
O=C1S/C(=C/c2ccc(N3CCOCC3)o2)C(=O)N1Cc1c(F)cccc1Cl | 0.0% | -5.9% | 3.6% | 2.1% | 28.2µM* | i
Clc1cc(Br)ccc1OCCCn1ccnc1 | 3.6% | 2.6% | 19.4% | -0.2% | ? | i
CC1(C)CC2CC(C)(CN2C(=O)c2cc(-c3ccc(F)cc3)on2)C1 (configuration not stated) | ? | ? | 7.3% | -2.7% | -8.4% | -2.6%
SMILES | GLP-1R inv ag | GLS inhibitor | GLP1R ag | GRP78 ERSR act | 12-LOX inh | PTHR1 agonist
O=c1cc(-c2ccccc2)nc2n1Cc1ccccc1-2 | 114.3% | 7.3% | -1.2% | 7.5% | 0.7% | 14.7%[57.5 µM]
CCC1CCCCN1S(=O)(=O)c1cc(C(=O)Nc2ccc(C)c(F)c2)ccc1F (configuration not stated) | 10µM* | 2.5% | . | -1.5% | ? | -33.7%
Cn1ccnc1C(NCC(O)COCc1cccs1)c1ccccc1 (configuration not stated) | . | . | . | . | 60.7% | .
COCCNCCCCOc1ccc(Br)cc1C | ? | 0.6% | 0.1% | -4.2% | ? | -19.8%
Oc1ccc(/C=N/N=C(c2ccccc2)c2ccccc2)c(O)c1O | -30.8% | ? | -2.6% | -0.2% | 39.8µM* | -83.1%
COC(=O)c1cc(NC(=O)c2cc(-c3ccc(Cl)cc3)oc2C(F)(F)F)ccc1N1CCOCC1 | ? | -11.4% | 6.2% | -3.1% | ? | -37.3%
O=C1c2ccccc2NC(c2ccc([N+](=O)[O-])cc2)N1O (configuration not stated) | 10µM* | 0.0% | 10.8% | -1.5% | -23.6% | -6.9%
CSc1ccccc1OCc1cc(C(=O)N2CCCC(C)C2)no1 (configuration not stated) | ? | -1.2% | -3.6% | -0.5% | -1.7% | -31.9%
COc1cc(/C=C(/C#N)C(=O)c2cccc(C)c2)cc(Cl)c1O | . | . | . | . | 82.4% | .
CCN(CC)CCSc1nnc2c3cc(C)ccc3n(Cc3ccccc3)c2n1 | 12.6µM* | ? | 24.2% | -7.1% | 0.0% | -4.0%
COc1ccc(NC(=O)Nc2ccc3nc(N4CCOCC4)cc(C)c3c2)cc1 | . | . | . | . | -8.7% | .
C[C@H]1[C@@H]2[C@@H](O)C([C@H](C)C(=O)N3CCCC3)CC[C@@]2(C)CC[C@@H]1NC(=O)c1ccccc1 (some centres not stated) | . | . | . | . | 1.7%[176 µM] | .
CCOc1ccc(OCC(=O)Nc2ccccc2N2CCCC2)cc1 | 10µM* | 21.9% | 4.2% | -3.1% | 3.5% | -2.4%
C[C@H]1CCC/C=C/[C@@H]2C[C@H](O)C[C@H]2[C@H](O)[C@H](S(=O)c2ccc(O)cc2)CC(=O)O1 (some centres not stated) | -68.3% | 3.8% | -10.8% | 6.1% | 39.8µM* | i
COc1ccccc1N1C(=O)c2ccccc2NC1c1cn(C)c(=O)n(C)c1=O (configuration not stated) | . | . | . | . | -1.4% | .
O=C(OCc1ccc(F)cc1)C(c1ccccc1)N1CCC(O)CC1 (configuration not stated) | . | . | . | . | -5.3% | .
COc1ccc(NC(=O)c2ccc3c(c2)N(C)C2CCCCN2C3=O)c(OC)c1 (configuration not stated) | . | . | . | . | 20.7% | .
O=C(Cc1ccccc1)NCCC1CCN(C(=O)Nc2ccc(F)cc2)CC1 | . | . | . | . | 28.1% | .
Clc1cccc(/C=N/Nc2ccc(Cl)c(Cl)c2)c1 | . | . | . | . | 5.62µM* | .
O=C(N/N=C/c1cn(-c2ccccc2)nc1-c1cccs1)c1ccccc1F | -1.3% | 10.5% | 5.1% | 4.9% | . | -6.8%
O=C(c1cnccn1)N1CCC2(CCCN(C(c3ccccc3)c3ccccc3)C2)CC1 | . | . | . | 44.7µM* | -25.5%[57.4 µM] | .
Cc1ccc(S(=O)(=O)Oc2ccc3c(C(F)(F)F)cc(=O)oc3c2)cc1 | . | . | . | . | -16.7% | .
c1ccc(CN2CCCNCC2)cc1 | . | . | . | . | 5.4% | .
COc1cc(/C=C2\SC(=S)N(Nc3ncc(C(F)(F)F)cc3Cl)C2=O)ccc1O | 10µM* | ? | 4.4% | 14.0% | . | -29.7%
COc1ccc(-c2nc(NCCN3CCCCC3C)c3ccccc3n2)cc1 (configuration not stated) | . | . | . | . | -3.0% | .
COC(=O)c1cccc(NC(=S)NCc2ccc(Cl)cc2)c1 | ? | 6.9% | -2.3% | -4.0% | ? | i
CC1(OC(=O)C2CCCC2)C(=O)C=C2C=C(c3ccsc3)N(C3CC3)C=C2C1=O (configuration not stated) | -4.5% | 13.9% | 5.9% | -3.4% | -8.5% | 19.8%

Screening data deposited in PubChem BioAssay by National Center for Advancing Translational Sciences (NCATS).
